This is an account of results in PubChem BioAssay.

Unmarked numbers belong to inactive results. Unless noted, the rule behind the calls is not given here.

As a reminder, the inhibition is the change of the read-out against control, counted positive when it falls.

The first assay addresses Single-stranded DNA-binding protein (Escherichia coli (strain K12)) (UniProt P0AGE0). Description: E. coli SSB displacement from DNA, counter-screen for HCV NS3 helicase inhibitor project, biochemical, fluorescence polarization, NIH Clinical Collection (AID 743271; in the data active = inhibition above about 28%). The following applies: hits give high values, concentration not given here. A general note: A counterscreen serves to expose hits that act by an unwanted route or on another target.
With `COCCCOc1ccnc(CS(=O)c2nc3ccccc3[nH]2)c1C` (stereo not drawn), the inhibition was 0.39%.

As to `N=c1nc(N2CCCCC2)cc(N)n1O`, the inhibition is -5.05%.

For `CC(C)NCC(O)COc1cccc2[nH]ccc12` (stereo not drawn), the inhibition was 2.57%.

With `CCn1cc(C(=O)O)c(=O)c2ccc(C)nc21`, the inhibition was -2.76%.

Take `CN(C)C(=O)C(CCN1CCC(O)(c2ccc(Cl)cc2)CC1)(c1ccccc1)c1ccccc1`: the inhibition was -5.05%.

Turning to `Cc1cc(NS(=O)(=O)c2ccc(N)cc2)no1`, the inhibition is -0.48%.

For the molecule `CCCC(CCC)C(=O)O`, the inhibition is -1.24%.

`COc1cc(Cc2cnc(N)nc2N)cc(OC)c1OC`: the inhibition is 0.29%.

With `COC(=O)C1=C(C)NC(C)=C(C(=O)OCCN(C)Cc2ccccc2)C1c1cccc([N+](=O)[O-])c1` (stereo not drawn), the inhibition was 7.91%.

Regarding `O=C(CCCN1CCC(O)(c2ccc(Cl)cc2)CC1)c1ccc(F)cc1`, the inhibition was 1.18%.

Turning to `CC(C)(C)NCC(O)c1ccc(O)c(CO)c1` (stereo not drawn), the inhibition was 2.98%.

Regarding `COc1c2occc2cc2ccc(=O)oc12`, the inhibition was -5.05%.

For the molecule `NC(=O)c1cccnc1`, the inhibition was -1.97%.

`CN/C(=C\[N+](=O)[O-])NCCSCc1ccc(CN(C)C)o1`: the inhibition was 6.39%.

In the case of `CNCCCN1c2ccccc2CCc2ccccc21`, the inhibition was -2%.

Turning to `CN1C(=O)CC[C@H]1c1cccnc1`, the inhibition was 6.83%.

`CCCC(=O)Nc1ccc(OCC(O)CNC(C)C)c(C(C)=O)c1` (stereo not drawn): the inhibition is -5.82%.

Turning to `O=C(O)CCc1nc(-c2ccccc2)c(-c2ccccc2)o1`, the inhibition was 2.21%.

As for `CC(C(=O)O)c1cccc(C(=O)c2ccccc2)c1` (stereo not drawn), the inhibition is 1.05%.

With `CN1CCN(C2=Nc3cc(Cl)ccc3Nc3ccccc32)CC1`, the inhibition is -3.53%.

Consider `COC(=O)C1=C(C)NC(C)=C(C(=O)OC)C1c1ccccc1[N+](=O)[O-]`, for which the inhibition is 1.44%.

Test system in the next assay: not listed separately
Description: fluorescence interference in NS3h assay format, artefact control for HCV NS3 helicase inhibitor project, biochemical, NIH Clinical Collection (AID 743272).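 Note: HCV NS3 helicase with a Cy5 labelled single stranded DNA probe.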 The note with it: fluorescence interference counterscreen, hits give low values.
On to `COCCCOc1ccnc(CS(=O)c2nc3ccccc3[nH]2)c1C` (stereo not drawn), for which the fluorescence ratio was 0.94.

Turning to `N=c1nc(N2CCCCC2)cc(N)n1O`, the fluorescence ratio is 1.03.

With `CC(C)NCC(O)COc1cccc2[nH]ccc12` (stereo not drawn), the fluorescence ratio was 0.9.

Take `CCn1cc(C(=O)O)c(=O)c2ccc(C)nc21`: the fluorescence ratio was 0.97.

On to `CN(C)C(=O)C(CCN1CCC(O)(c2ccc(Cl)cc2)CC1)(c1ccccc1)c1ccccc1`, for which the fluorescence ratio was 1.01.

Consider `Cc1cc(NS(=O)(=O)c2ccc(N)cc2)no1`, for which the fluorescence ratio is 1.

As for `CCCC(CCC)C(=O)O`, the fluorescence ratio is 0.99.

For the molecule `COc1cc(Cc2cnc(N)nc2N)cc(OC)c1OC`, the fluorescence ratio was 0.95.

With `COC(=O)C1=C(C)NC(C)=C(C(=O)OCCN(C)Cc2ccccc2)C1c1cccc([N+](=O)[O-])c1` (stereo not drawn), the fluorescence ratio is 0.91.

Take `O=C(CCCN1CCC(O)(c2ccc(Cl)cc2)CC1)c1ccc(F)cc1`: the fluorescence ratio is 0.89.

For the molecule `CC(C)(C)NCC(O)c1ccc(O)c(CO)c1` (stereo not drawn), the fluorescence ratio is 0.94.

Turning to `COc1c2occc2cc2ccc(=O)oc12`, the fluorescence ratio is 1.02.

Consider `NC(=O)c1cccnc1`, for which the fluorescence ratio is 1.01.

As to `CN/C(=C\[N+](=O)[O-])NCCSCc1ccc(CN(C)C)o1`, the fluorescence ratio was 0.89.

Consider `CNCCCN1c2ccccc2CCc2ccccc21`, for which the fluorescence ratio is 1.02.

Consider `CN1C(=O)CC[C@H]1c1cccnc1`, for which the fluorescence ratio is 0.91.

On to `CCCC(=O)Nc1ccc(OCC(O)CNC(C)C)c(C(C)=O)c1` (stereo not drawn), for which the fluorescence ratio is 1.03.

On to `O=C(O)CCc1nc(-c2ccccc2)c(-c2ccccc2)o1`, for which the fluorescence ratio is 0.94.

As for `CC(C(=O)O)c1cccc(C(=O)c2ccccc2)c1` (stereo not drawn), the fluorescence ratio is 0.96.

For the molecule `CN1CCN(C2=Nc3cc(Cl)ccc3Nc3ccccc32)CC1`, the fluorescence ratio is 1.01.

As to `COC(=O)C1=C(C)NC(C)=C(C(=O)OC)C1c1ccccc1[N+](=O)[O-]`, the fluorescence ratio is 0.9.

In a further assay the test system is Neuropilin-2 / VEGF-C interaction (human). Description: inhibitors of NRP2–VEGF-C binding, biochemical, microplate binding format, z-score (AID 743281). The note with it: microplate NRP2/VEGF-C binding assay; hits give low values.
For the molecule `COCCCOc1ccnc(CS(=O)c2nc3ccccc3[nH]2)c1C` (stereo not drawn), the z-score was 0.22.

For `O=C(CCCN1CCC(O)(c2ccc(Cl)cc2)CC1)c1ccc(F)cc1`, the z-score is -0.0752.

For the molecule `CC(C)(C)NCC(O)c1ccc(O)c(CO)c1` (stereo not drawn), the z-score is -0.605.

For `COc1ccc2cc([C@H](C)C(=O)O)ccc2c1`, the z-score is -0.354.

Consider `NC(=O)c1cccnc1`, for which the z-score is 1.84.

`CN1C(=O)CC[C@H]1c1cccnc1`: the z-score was -0.371.

Consider `O=C(O)CCc1nc(-c2ccccc2)c(-c2ccccc2)o1`, for which the z-score is 0.876.

As to `COC(=O)C1=C(C)NC(C)=C(C(=O)OC)C1c1ccccc1[N+](=O)[O-]`, the z-score was -0.452.

Test system in another assay: not listed separately
Description: stimulators of nuclear beta-catenin in C2C12, primary screen, imaging, WNT3A-conditioned medium, mouse C2C12, NPC library (AID 1117326; in the data active = nuclear beta-catenin stimulation mostly above about 4.2%, no sharp cut-off; inactive = mostly below about 10%). The note with it: at 10 µM, hits give high values.
On to `COCCCOc1ccnc(CS(=O)c2nc3ccccc3[nH]2)c1C` (stereo not drawn), for which the nuclear beta-catenin stimulation was 0%.

With `N=c1nc(N2CCCCC2)cc(N)n1O`, the nuclear beta-catenin stimulation is 0.1%.

Regarding `Cc1ccc(-n2nc(C(C)(C)C)cc2NC(=O)Nc2ccc(OCCN3CCOCC3)c3ccccc23)cc1`, the nuclear beta-catenin stimulation is 13.4%.

With `CC(C)CCCC(C)NCCC(C)C` (stereo not drawn), the nuclear beta-catenin stimulation was -1.6%.

Turning to `COc1ccccc1N1CCN(CCCCNC(=O)c2ccc(-c3ccc(C(C)=O)cc3)cc2)CC1`, the nuclear beta-catenin stimulation was 9.8%.

`CCCC(CCC)C(=O)O`: the nuclear beta-catenin stimulation was -1.5%.

On to `C[C@@H](C1=C(CCN(C)C)Cc2ccccc21)c1ccccn1`, for which the nuclear beta-catenin stimulation was -0.2%.

`Cc1cc(-n2nc3ccc(Cl)cc3n2)c(O)c(C(C)(C)C)c1`: the nuclear beta-catenin stimulation is 3.3%.

For `CCO[C@H](Cc1ccc(OCCc2ccc(OS(C)(=O)=O)cc2)cc1)C(=O)O`, the nuclear beta-catenin stimulation is 1.2%.

With `COc1ccc2c(c1)C(=O)N(CCc1ccc(S(=O)(=O)NC(=O)NC3CCCCC3)cc1)C(=O)C2(C)C`, the nuclear beta-catenin stimulation is 0.7%.

As to `CC12CCC(CC1)C(C)(C)O2`, the nuclear beta-catenin stimulation was 1.8%.

Consider `CCN(CC)CCOc1ccc(Cc2ccccc2)cc1`, for which the nuclear beta-catenin stimulation was 2.1%.

On to `NC(=O)c1cccnc1`, for which the nuclear beta-catenin stimulation was 0.1%.

Consider `COCCOCC(OC)OC`, for which the nuclear beta-catenin stimulation is 1.2%.

In the case of `CN1C(=O)CC[C@H]1c1cccnc1`, the nuclear beta-catenin stimulation is -1.4%.

`CC(C)OC(=O)C(C)(C)Oc1ccc(C(=O)c2ccc(Cl)cc2)cc1`: the nuclear beta-catenin stimulation is 1.9%.

For the molecule `O=C(O)C1CCC1`, the nuclear beta-catenin stimulation is -0.9%.

For `Oc1ccc(O)cc1`, the nuclear beta-catenin stimulation is 10.9%.
